# This is part of a sample that, as a whole, favours compounds with a hit. Of some 79,000 tested, about 15% had one in any assay. Values without a mark were called inactive. Active and inactive are the calls of the source. Cut-off read from the data, not from the text of the source: active = growth inhibition above about 70%; inactive = the rest.
# Key:
# [1] = NCI Yeast Anticancer Drug Screen. Data for the rad52 strain (AID 147);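 note: 0% = growth of vehicle-treated control cultures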; settings: S. cerevisiae rad52 mutant growth inhibition, hits give high values
# In short: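 Measured: yeast growth inhibition. System: strain with a defined DNA damage repair alteration. Reference: vehicle-treated control cultures.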
# [2] = NCI Yeast Anticancer Drug Screen. Data for the wt1 strain (AID 149);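 note: 0% = growth of vehicle-treated wt1 cultures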; settings: S. cerevisiae wt1 strain (SPY 50644) growth inhibition, hits give high values
# In short: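 wt1 strain grown with compound or vehicle; inhibition taken from the growth difference.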
# [3] = NCI Yeast Anticancer Drug Screen. Data for the rad50EPP+ strain (AID 151);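 note: 0% = growth of vehicle-treated control cultures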; settings: S. cerevisiae rad50 mutant strain, hits give high values
# In short: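 One strain with a rad50 alteration (rad50EPP+) was compound-treated, its growth then compared to that of vehicle controls.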
# [4] = NCI Yeast Anticancer Drug Screen. Data for the rad50 strain (AID 155);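 note: 0% = growth of vehicle-only cultures of the same strain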; settings: S. cerevisiae rad50 strain growth inhibition, hits give high values
# In short: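 DNA repair mutant yeast, compound exposure, growth read-out; inhibition is taken relative to vehicle.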
# [5] = NCI Yeast Anticancer Drug Screen. Data for the mec2-1 strain (AID 157); settings: S. cerevisiae mec2-1 strain, hits give high values
# In short: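 Test agents were screened against the mec2-1 yeast strain, with defined DNA repair or cell cycle alteration. Growth was scored as inhibition against vehicle-only controls.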
# [6] = NCI Yeast Anticancer Drug Screen. Data for the rad14 strain (AID 159);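 note: 0% = growth of vehicle-treated control cultures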; settings: S. cerevisiae rad14 strain growth inhibition, hits give high values
# In short: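 DNA repair-defective yeast, compound-exposed; % growth inhibition derived by comparison with vehicle-treated controls.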
# [7] = NCI Yeast Anticancer Drug Screen. Data for the sgs1 mgt1 strain (AID 161);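 note: 0% = growth of cultures given vehicle only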; settings: S. cerevisiae sgs1 mgt1 strain, hits give high values
# In short: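 Genetically altered yeast, compound exposure, growth inhibition relative to vehicle.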
# [8] = NCI Yeast Anticancer Drug Screen. Data for the cln2 rad14 strain (AID 165);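 note: 0% = growth equal to vehicle treated cultures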; settings: S. cerevisiae cln2 rad14 strain, hits give high values
# In short: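 Growth of compound-exposed yeast (cln2 rad14 genotype) measured and expressed as inhibition relative to vehicle.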
# [9] = NCI Yeast Anticancer Drug Screen. Data for the bub3 strain (AID 167); settings: S. cerevisiae bub3 mutant strain, hits give high values
# In short: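 In this screen, a yeast mutant lacking normal mitotic checkpoint function is challenged with compound. Relative growth versus vehicle gives the inhibition value.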
# [10] = NCI Yeast Anticancer Drug Screen. Data for the wt2 strain (AID 169);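 note: 0% = growth of vehicle-treated yeast cultures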; settings: S. cerevisiae wt2 strain growth inhibition, hits give high values
# In short: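 Genetically defined yeast strains from a DNA-repair/cell-cycle panel were used. Compound-exposed yeast growth was measured, and the inhibition was calculated relative to vehicle treatment.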
# [11] = NCI Yeast Anticancer Drug Screen. Data for the mlh1 strain (AID 171);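 note: 0% = growth of vehicle-treated control cultures of the same strain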; settings: S. cerevisiae mlh1 strain growth inhibition, hits give high values
# In short: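 Here the genetically defined yeast mutant is grown with each compound, and the extent to which its growth falls below that of vehicle-exposed cells is reported.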
# [12] = NCI Yeast Anticancer Drug Screen. Data for the sgs1 strain (AID 173);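 note: 0% = growth of vehicle-only control cultures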; settings: S. cerevisiae sgs1 mutant, hits give high values
# In short: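 Relative growth inhibition, referenced to vehicle, was determined in a yeast strain with a defined alteration affecting DNA damage repair or cell cycle control after compound exposure.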
# [13] = NCI Yeast Anticancer Drug Screen. Data for the mlh1 rad18 strain (AID 175); settings: S. cerevisiae mlh1 rad18 strain growth inhibition, hits give high values
# In short: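 In this whole-cell yeast screen, a strain with altered DNA damage repair is challenged with compound, and its growth is measured against matched vehicle-treated controls.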
# [14] = NCI Yeast Anticancer Drug Screen. Data for the rad18 strain (AID 177); settings: S. cerevisiae rad18 mutant growth inhibition, hits give high values
# In short: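 Screen uses a yeast strain with a defined lesion in DNA damage repair; compound effect is read as loss of growth compared to untreated vehicle cultures.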
# [15] = at 5.0 µM (retest, dose inferred, filed as 0.5)
# [16] = at 50.0 µM (retest, dose inferred, filed as 5.0)
smiles,measurement,setting,value
CCOC(=O)[C@]1(Br)CC[C@@]1(Br)C(=O)OCC,growth inhibition,[1]; at 1.2 µM,-78%
same,growth inhibition,[1]; at 3.7 µM,-24%
same,growth inhibition,[1]; at 11.0 µM,31%
same,growth inhibition,[1]; at 33.0 µM,95% (active)
same,growth inhibition,[1]; at 100.0 µM,97% (active)
same,growth inhibition,[2]; at 1.2 µM,-44%
same,growth inhibition,[2]; at 3.7 µM,-33%
same,growth inhibition,[2]; at 11.0 µM,-3%
same,growth inhibition,[2]; at 33.0 µM,98% (active)
same,growth inhibition,[2]; at 100.0 µM,99% (active)
same,growth inhibition,[3]; at 1.2 µM,-13%
same,growth inhibition,[3]; at 3.7 µM,-6%
same,growth inhibition,[3]; at 11.0 µM,29%
same,growth inhibition,[3]; at 33.0 µM,75% (active)
same,growth inhibition,[3]; at 100.0 µM,94% (active)
same,growth inhibition,[4]; at 1.2 µM,-8%
same,growth inhibition,[4]; at 3.7 µM,7%
same,growth inhibition,[4]; [15],26%
same,growth inhibition,[4]; at 11.0 µM,23%
same,growth inhibition,[4]; at 33.0 µM,94% (active)
same,growth inhibition,[4]; [16],67%
same,growth inhibition,[4]; at 50.0 µM,89% (active)
same,growth inhibition,[4]; at 100.0 µM,98% (active)
same,growth inhibition,[5]; at 1.2 µM,-38%
same,growth inhibition,[5]; at 3.7 µM,-25%
same,growth inhibition,[5]; [15],29%
same,growth inhibition,[5]; at 11.0 µM,27%
same,growth inhibition,[5]; at 33.0 µM,97% (active)
same,growth inhibition,[5]; [16],80% (active)
same,growth inhibition,[5]; at 50.0 µM,93.1% (active)
same,growth inhibition,[5]; at 100.0 µM,99% (active)
same,growth inhibition,[6]; at 1.2 µM,-53%
same,growth inhibition,[6]; at 3.7 µM,-31%
same,growth inhibition,[6]; at 11.0 µM,14%
same,growth inhibition,[6]; at 33.0 µM,94% (active)
same,growth inhibition,[6]; at 100.0 µM,99% (active)
same,growth inhibition,[7]; [15],-7%
same,growth inhibition,[7]; [16],-36%
same,growth inhibition,[7]; at 50.0 µM,91.8% (active)
same,growth inhibition,[8]; [15],-7%
same,growth inhibition,[8]; [16],-76%
same,growth inhibition,[8]; at 50.0 µM,87.3% (active)
same,growth inhibition,[9]; at 1.2 µM,-38%
same,growth inhibition,[9]; at 3.7 µM,-44%
same,growth inhibition,[9]; [15],2%
same,growth inhibition,[9]; at 11.0 µM,-19%
same,growth inhibition,[9]; at 33.0 µM,81% (active)
same,growth inhibition,[9]; [16],-38%
same,growth inhibition,[9]; at 50.0 µM,91.4% (active)
same,growth inhibition,[9]; at 100.0 µM,96% (active)
same,growth inhibition,[10]; at 1.2 µM,-67%
same,growth inhibition,[10]; at 3.7 µM,-48%
same,growth inhibition,[10]; at 11.0 µM,6%
same,growth inhibition,[10]; at 33.0 µM,98% (active)
same,growth inhibition,[10]; at 100.0 µM,100% (active)
same,growth inhibition,[11]; at 1.2 µM,-37%
same,growth inhibition,[11]; at 3.7 µM,-29%
same,growth inhibition,[11]; at 11.0 µM,35%
same,growth inhibition,[11]; at 33.0 µM,97% (active)
same,growth inhibition,[11]; at 100.0 µM,99% (active)
same,growth inhibition,[12]; at 1.2 µM,-27%
same,growth inhibition,[12]; at 3.7 µM,-22%
same,growth inhibition,[12]; at 11.0 µM,43%
same,growth inhibition,[12]; at 33.0 µM,96% (active)
same,growth inhibition,[12]; at 100.0 µM,99% (active)
same,growth inhibition,[13]; [15],57%
same,growth inhibition,[13]; [16],93% (active)
same,growth inhibition,[13]; at 50.0 µM,91% (active)
same,growth inhibition,[14]; at 1.2 µM,-58%
same,growth inhibition,[14]; at 3.7 µM,-43%
same,growth inhibition,[14]; at 11.0 µM,8%
same,growth inhibition,[14]; at 33.0 µM,93% (active)
same,growth inhibition,[14]; at 100.0 µM,99% (active)
